SMILES strings stand for the structures. “And” between values parts separate entries of the source, which are not always exact repeats. Identical values can stand only once. About 1,500 (0.65%) of roughly 230,000 compounds were called active. A call without a number means that no potency is given here. Roughly 3% stayed inconclusive and do not appear here. The call rests on the fitted dose curve; in most records, active means well fitted inhibition curve with a large enough effect; inconclusive means small, poorly fitted or top-dose-only effect; inactive means no such curve, though single readings can be large or run the other way. For the sample, actives were picked, then their nearest neighbours and some compounds at random. Where a structure was tested more than once in an assay, its records may differ in their call.
Potency means the concentration at half of the fitted maximal effect.

Chain of Lethal(3)malignant brain tumor-like protein 1 (Homo sapiens) (Q9Y468 whole entry, looked up): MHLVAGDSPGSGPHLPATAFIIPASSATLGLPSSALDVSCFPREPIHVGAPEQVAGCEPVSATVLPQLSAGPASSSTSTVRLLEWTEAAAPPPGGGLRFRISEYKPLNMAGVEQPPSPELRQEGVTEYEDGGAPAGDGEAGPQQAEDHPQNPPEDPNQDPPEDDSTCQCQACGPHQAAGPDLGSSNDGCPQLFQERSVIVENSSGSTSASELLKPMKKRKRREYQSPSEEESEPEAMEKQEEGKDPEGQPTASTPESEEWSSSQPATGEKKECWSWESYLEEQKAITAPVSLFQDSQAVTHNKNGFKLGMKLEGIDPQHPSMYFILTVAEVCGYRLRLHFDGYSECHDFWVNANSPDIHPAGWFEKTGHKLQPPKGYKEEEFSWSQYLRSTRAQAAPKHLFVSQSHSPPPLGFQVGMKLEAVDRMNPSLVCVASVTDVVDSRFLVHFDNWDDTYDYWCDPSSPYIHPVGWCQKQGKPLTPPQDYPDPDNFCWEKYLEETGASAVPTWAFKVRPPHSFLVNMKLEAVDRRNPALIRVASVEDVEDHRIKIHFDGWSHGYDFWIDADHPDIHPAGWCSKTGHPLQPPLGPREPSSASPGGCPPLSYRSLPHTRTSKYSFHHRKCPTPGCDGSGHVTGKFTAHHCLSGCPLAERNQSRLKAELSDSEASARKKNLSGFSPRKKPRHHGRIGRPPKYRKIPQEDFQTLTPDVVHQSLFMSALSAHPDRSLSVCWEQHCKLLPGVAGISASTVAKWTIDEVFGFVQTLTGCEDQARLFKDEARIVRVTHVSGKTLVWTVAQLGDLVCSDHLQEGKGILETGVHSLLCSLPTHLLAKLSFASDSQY

This assay addresses Lethal(3)malignant brain tumor-like protein 1 (Homo sapiens) (UniProt Q9Y468). The experiment in a line: qHTS Assay for the Inhibitors of L3MBTL1. Further: nearly all actives have a fitted effect of over 60% in size. The conditions noted are these: AlphaScreen L3MBTL1–H3K9me1 peptide binding; series mostly up to 57.1 µM. In a few lines: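 L3MBTL1 (50 nM) pre-complexed 30 min with biotinylated H3(1-15)K9me1 peptide (75 nM), then compounds added for 30 min at room temperature; AlphaScreen streptavidin donor/nickel chelate acceptor beads (10 ug/mL final) read after 30 min dark incubation.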
(qHTS replaces the single test concentration by a dilution series.)
`O=[N+]([O-])c1ccc2c(c1)Nc1nc3ccccc3nc1N2`: the Potency result was “inactive”.

In the case of `CCOC(=O)N1CCN(C(=O)C(C)NC(=O)c2ccco2)CC1` (centres undefined), the Potency entry was “inactive”.

As for `Cc1nc2ccccc2nc1N/N=C/c1ccc(O)cc1O`, the Potency is 14.1 µM (active).

`O=C1CCCC(O)=C1N=Nc1ccc(S(=O)(=O)N2CCOCC2)cc1`: the Potency result was “inactive”.

Take `CC(C)[C@H](NC(=O)N1c2ccccc2NC(=O)[C@@H]1C(C)C)C(=O)N[C@H](C(=O)O)c1ccccc1`: the Potency result was “inactive”.

Turning to `O=C(NCC#CCSc1nnc(-c2cccc3ccccc23)o1)c1cccs1`, the Potency result was “inactive and 10 µM (active)”.

Consider `c1ccc(CSc2nnc(-c3ccco3)c(-c3ccco3)n2)cc1`, for which the Potency is 7.94 µM (active).

Take `CN(C)c1ccc(Nc2c3c4c(cccc4n(C)c2=O)C(=O)c2ccccc2-3)cc1`: the Potency was 7.94 µM (active).

In the case of `O=C(CSc1nnc(COc2ccc(Cl)cc2)n1Cc1ccco1)N1CCNC1=O`, the Potency result was “inactive”.

Take `Cc1nc2ccccc2c(=O)n1Cc1ccc([N+](=O)[O-])cc1`: the Potency result was “inactive”.

In the case of `COCCCn1c2nc3ccccc3nc2c2c(=O)n(Cc3ccc(Cl)cc3)c(C)nc21`, the Potency result is “inactive”.

`Cn1ccc(=Nc2ccc(NC(=O)c3ccc(N=c4ccn(C)c5ccc([N+](=O)[O-])cc45)cc3)cc2)cc1`: the Potency is 25.1 µM (active).

Regarding `COc1ccc(N=C(C)c2sc3ccccc3c2O)cc1`, the Potency entry is “inactive”.

As for `COc1cc2c(-c3ccc4c(c3)OCO4)c(-c3ccsc3)oc(=O)c2cc1OC`, the Potency entry was “inactive”.

Consider `CC[C@]12c3[nH]c4ccc(OC)cc4c3CCN1C(=O)C(CC(=O)NCCN1CCOCC1)C[C@@H]2C(=O)N1CCN(C(=O)C2CC2)CC1` (some centres undefined), for which the Potency entry is “inactive”.

In the case of `Cc1nc2sc(C(c3ccco3)N3CCOCC3)c(O)n2n1` (centres undefined), the Potency entry is “inactive”.

As to `CCn1c(=S)[nH]c2cc(S(=O)(=O)N3CCOCC3)ccc21`, the Potency result was “inactive”.

As to `Cc1cc([N+](=O)[O-])ccc1NC(=O)c1ccc(NC(=O)C(C)C)cc1`, the activity, negative = inhibition is -0.242% [at 11.4 µM] (inactive).

On to `O=C(CCC1CCCCC1)Nc1cc(C(F)(F)F)ccc1N1CCOCC1`, for which the Potency result was “inactive”.

As for `COc1ccccc1-c1sc2ccccc2c1C#CC1(O)CCCCC1`, the Potency result is “inactive”.

For `COc1ccc(NC(=O)Nc2cccc3cccnc23)cc1`, the Potency result is “inactive”.

As for `O=c1cc(N2CCN(Cc3ccccc3)CC2)c(-c2ccccc2)n[nH]1`, the Potency result is “inactive”.

Turning to `Cc1ccc(/C=C/C(=O)Nc2ccc([N+](=O)[O-])c(NC(=O)/C=C/c3ccc(C)o3)c2)o1`, the Potency was 22.4 µM (active).

`O=C(Nc1ccc(NC(=O)c2cccs2)cn1)c1ccco1`: the Potency entry was “inactive”.

For the compound `Cn1nnnc1SCC(=O)Nc1cccc(S(=O)(=O)N2CCCCC2)c1`, the Potency result is “inactive”.

With `CCOC(=O)N1CCN(C(=O)c2ccccc2SCC(=O)NCC2CCCCC2)CC1`, the Potency result was “inactive”.

For the compound `CCCCOC(=O)Nc1nnc(CC(=O)NCc2ccccc2)s1`, the Potency entry was “inactive”.

With `CC(C)(C)OC(=O)NCCCCCNC(=O)c1[nH]cnc1C(=O)Nc1nccs1`, the Potency was 28.2 µM (active).

Turning to `CC(Cc1ccccc1)C(=O)N(C)Cc1ccccc1` (centres undefined), the Potency result was “inactive”.

On to `O=C(N/N=C/c1ccco1)c1ccc(C(=O)N/N=C/c2ccco2)o1`, for which the Potency result was “inactive”.

Regarding `COc1ccc(CCNC(=S)N2CCN(S(=O)(=O)c3ccc(F)cc3)CC2)cc1`, the Potency entry was “inactive”.

As to `COC(=O)[C@]1(Cc2ccccc2)N[C@H](CN(C)S(=O)(=O)c2ccc(OC(F)(F)F)cc2)[C@@H]2C(=O)N(C)C(=O)[C@@H]21`, the Potency entry was “inactive”.

Take `O=S(=O)(c1ccccc1)N1CCC(c2ccccc2)CC1`: the Potency entry was “inactive”.

Take `O=C(O)c1cccc(N2C(=O)Nc3ccccc3N2O)c1`: the Potency result was “inactive”.

Turning to `Cc1nnc(SCC(=O)Nc2cccc(N)c2)n1-c1ccccc1`, the Potency result was “inactive”.

As for `O=c1[nH]c(SCc2ccccc2)nnc1-c1ccccc1`, the Potency entry was “inactive”.

`Cn1c2ccccc2c(=O)c2c(=O)n(Cc3ccco3)c(COc3ccccc3)nc21`: the Potency was 12.6 µM (active).

With `CCCn1c(C)cc(/C=C(\C#N)C(=O)OCC(=O)N(C)c2c(N)n(Cc3ccccc3)c(=O)[nH]c2=O)c1C`, the Potency entry was “inactive”.

As for `CCCN=C1N(C)C[C@@H]2[C@@H]3C(=O)N(Cc4ccccc4)C(=O)[C@@H]3[C@](C)(C(=O)OC)N12`, the Potency entry was “inactive”.

For `COc1ccc(OCCCC(=O)Nc2cccc(S(=O)(=O)N3CCCCCC3)c2)cc1`, the Potency result is “inactive”.

As to `CCNC(=O)N(CC)C[C@H]1N[C@@](CC)(C(=O)OC)[C@H]2C(=O)N(Cc3ccccc3)C(=O)[C@@H]12`, the Potency entry was “inactive”.

`O=C(CC1N=C2c3ccccc3N=C(SCc3ccccc3Cl)N2C1=O)NCc1ccco1` (centres undefined): the Potency result was “inactive”.

Turning to `CC(C)Cn1c(SCC(=O)Nc2ccc(Cl)cc2F)nc(O)cc1=O`, the Potency result is “inactive”.

`CC1CCCCC1NCC(=O)Nc1ccccc1C(=O)Nc1ccccc1` (centres undefined): the Potency result is “inactive”.

For `NC(=O)c1ccc(Nc2ccc3nonc3c2[N+](=O)[O-])cc1`, the Potency entry is “inactive”.

Regarding `O=C(NCc1ccccn1)c1cc(-c2ccccc2Cl)on1`, the Potency entry was “inactive”.

On to `COc1ccc(NS(=O)(=O)c2ccc(C)c(C(=O)N(C)Cc3ccc(OC)cc3OC)c2)cc1`, for which the Potency entry was “inactive”.

Turning to `O=C(COC(=O)CSc1ccccc1)Nc1ccc(F)cc1F`, the Potency result is “inactive”.

Take `CC(C)(C)OC(=O)NCCCCCNC(=O)c1nc[nH]c1C(=O)NCc1ccccc1`: the Potency result is “inactive”.

Take `COC(=O)c1ccc(CNC(=O)c2ccc(S(=O)(=O)N3CCCCCC3)cc2)cc1`: the Potency entry is “inactive”.

For the compound `COc1cccc2c(C)c(C(=O)O)[nH]c12`, the Potency was 25.1 µM (active).

For the compound `CCC(C)N(C(=O)CSc1nnnn1-c1ccccc1OC)C1CCS(=O)(=O)C1` (centres undefined), the Potency result is “inactive”.

In the case of `Cc1ccc(S(=O)(=O)CCC(=O)OCC(=O)NCCc2ccc(S(N)(=O)=O)cc2)cc1`, the Potency result was “inactive”.

Turning to `COC(=O)[C@]1(C)CCC[C@@]2(C)C3CC[C@]4(OC(C)=O)C[C@@]3(CCC21)CC4=NO` (some centres undefined), the Potency entry was “inactive”.

Take `O=c1[nH]c(N2CCOCC2)nc2ccccc12`: the Potency result was “inactive”.

For the compound `CCc1nnc(NC(=O)Cc2cccs2)s1`, the Potency result was “inactive”.

On to `Cc1ccc(Cn2c(C)nc3c(c2=O)c2nc4ccccc4nc2n3Cc2ccco2)cc1`, for which the Potency was 17.8 µM (active).

Consider `Cc1cc(C(=O)COc2ccccc2Cl)c(C)n1C1CC1`, for which the Potency entry was “inactive”.

Turning to `Cc1ccc(-c2nnc(-c3ccc(NC(=O)c4cccs4)cc3)o2)cc1`, the Potency result was “inactive”.

Regarding `CCc1ccc(NC(=O)c2ccc(Cn3cc([N+](=O)[O-])cn3)cc2)cc1`, the Potency entry was “inactive”.

In the case of `CC(C)c1ccc(Nc2ncccc2C#N)cc1`, the Potency entry is “inactive”.

Take `CCOc1ccc(C(=O)Nc2ccncc2)cc1`: the Potency entry was “inactive”.

For `CCOc1c(Br)cc(/C=C2\C(=O)N(CCC#N)N=C2C)cc1OC`, the Potency is 14.1 µM (active).

Regarding `COc1ccc(Cc2nnc(NC(=O)Cc3cccs3)s2)cc1`, the Potency was 4.47 µM (active).
